# HT1080-NT tox – qHTS for induction of synthetic lethality in tumor cells producing 2HG: qHTS for the HT-1080-NT fibrosarcoma cell line; HT-1080-NT fibrosarcoma viability, CellTiter-Glo ATP luminescence, 48 h; Potency, µM (top dose mostly 46.1 µM), inactives show top-dose activity, negative = less viability, most hits filed as cytotoxic; 360,000 compounds, 1.6% hits; AID 686970, 2013;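 further: NT is the 2HG producing partner of a matched IDH1 knockdown line; potency means the concentration at half of the fitted maximal effect; 0% = DMSO-treated cells and -100% = media-only wells without cells; nearly all actives have a fitted effect of over 55% in size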
#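 Viability by CellTiter-Glo luminescence after 48 h compound exposure at 37C of HT-1080-NT cells (750/well, RPMI, 5% FBS). % activity scaled between DMSO wells and medium-only wells, then curve-fitted and categorized by curve class.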
# uPA surface inh – qHTS for Inhibitors of Cell Surface uPA Generation. cell surface uPA generation assay, qHTS. Potency, µM (highest dose often 38.3 µM), for the others: top-dose activity change, negative = inhibition, actives largely listed as inhibitors. 330,000 compounds, 0.31% hits; active means well fitted inhibition curve with a large enough effect; inconclusive means small, poorly fitted or top-dose-only effect; inactive means no such curve, though single readings can be large or run the other way; tested in mouse RAW 264.7 cells; further: potency means the concentration at half of the fitted maximal effect; nearly all actives have a fitted effect of over 55% in size
# DT40 TDP1 no CPT – qHTS for Inhibitors of human tyrosyl-DNA phosphodiesterase 1 (TDP1): qHTS in cells in absence of CPT; DT40 Tdp1-/- hTDP1 cells, no CPT, ATP luminescence, 48 h; Potency, µM (doses to about 46.2 µM), without a hit: at the highest dose activity change, negative = growth inhibition, most hits filed as inhibitors; 420,000 compounds, 15% hits; further: potency means the concentration at half of the fitted maximal effect; nearly all actives have a fitted effect of over 55% in size
#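 Chicken DT40 Tdp1-/- cells complemented with human TDP1, screened without camptothecin (DMSO vehicle only), 400 cells/well. Compounds pin-transferred, cells incubated at 37 °C for at least 48 hr. Growth read as ATP-dependent luminescence (CellTiter-Glo, 30 min at RT).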
# HT1080 IDH1KD tx – qHTS for induction of synthetic lethality in tumor cells producing 2HG: qHTS for the HT-1080-IDH1KD cell line; Potency, µM (top dose mostly 46.1 µM), for the others: at the top dose activity, negative = toxicity, most hits filed as cytotoxic; AID 686971, 2013; 360,000 compounds, 2% hits; HT-1080 IDH1 knockdown viability, ATP luminescence, 48 h;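 further: potency means the concentration at half of the fitted maximal effect; 0% = DMSO wells and -100% = cell-free medium wells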
#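 HT-1080-IDH1KD cells (IDH1 knocked down), 750/well in RPMI with 5% FBS, treated with compound 48 h at 37 degrees C. Viability by CellTiter-Glo luminescence, normalised to DMSO and no-cell wells; concentration-response curves classed.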
# DT40 TDP1 CPT – qHTS for Inhibitors of human tyrosyl-DNA phosphodiesterase 1 (TDP1): qHTS in cells in presence of CPT. AID 686979, 2013. Potency, µM (titrated, usually from 46.2 µM), for inactives: at the top dose activity change, negative = growth inhibition, usual class: inhibitors. 420,000 compounds, 12% hits. chicken DT40 Tdp1-/-;hTDP1 cells + 20 nM CPT, ATP luminescence, 48 h; further: potency means the concentration at half of the fitted maximal effect; nearly all actives have a fitted effect of over 55% in size
#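 Cell growth measured by CellTiter-Glo luminescence after a minimum 48 h, 37 C compound exposure with 20 nM CPT in Tdp1-knockout DT40 cells stably expressing hTDP1, seeded 400/well; qHTS titration format.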
# IL1B secr inh – qHTS for Inhibitors of Inflammasome Signaling: IL-1-beta AlphaLISA Primary Screen; 360,000 compounds, 4.7% hits; THP-1 LPS/ATP IL-1B secretion, AlphaLISA, 16 h; stronger effect = lower value; activity change, % at 57.5 µM; AID 743279, 2014; in the data active means activity change below about -50%; inconclusive means mostly about -30% to -49%
#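 THP-1 cells pretreated 1 hr with compounds (up to 57.5 uM final), then stimulated with LPS (250 ng/mL final) plus ATP (1.25 mM final); secreted IL-1B measured by AlphaLISA after 16 hr, decreased signal indicating inhibition.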
# * hit, by the source's call; ? = inconclusive; · = no result given; [ ] = dose if it differs, or a comment. This is a sample that favours compounds with a hit; in the whole collection about 19% have one here. Unless noted, the call rests on the fitted dose curve; in most records, active means well fitted curve in the direction sought with a large enough effect; inconclusive means small, poorly fitted or top-dose-only effect, or another doubt; inactive means no such curve, though single readings can be large; an effect the other way counts as inactive or inconclusive. Unless noted, on the % scale 0 is the no-effect control and ±100 the full control effect.
SMILES,HT1080-NT tox,uPA surface inh,DT40 TDP1 no CPT,HT1080 IDH1KD tx,DT40 TDP1 CPT,IL1B secr inh
CCCCC1(CO)C(=O)N(c2ccccc2)N(c2ccccc2)C1=O,-7.5%,-7.4%,?,-11.9%,?,-18.4
CC(=O)C(=Cc1ccc(-c2ccccc2)cc1)C(=O)c1ccccc1,14.6µM*,·,?,23.1µM*,18.4µM*,-111.7*
Cc1c(C(=O)NCCSCc2cccc(C(F)(F)F)c2)cnn1-c1ccc(Cl)cc1,-15.1%,2.2%,?,?,?,-57.0*
O=C(N/N=C/c1c[nH]c2ccccc12)c1cccc(Cl)c1,2.1%,2.4%,-12.9%,5.0%,-15.4%,-2.3
CSCCC(NC(=O)COc1ccccc1)C(=O)N1CCOCC1 (configuration not stated),3.6%,0.7%,8.0%,1.0%,-11.0%,3.5
CN1CCCN(c2cc(-c3ccc4ccccc4c3)nc3ccnn23)CC1,?,·,20.6µM*,0.0%,20.6µM*,-21.8
CCN(CC)C(=O)C1CCCN(c2ccc([N+](=O)[O-])cc2/C=N/NC(=O)c2cccc([N+](=O)[O-])c2)C1 (configuration not stated),2.8%,16.8%,?,-0.3%,20.6µM*,?
Cc1c2cnn(-c3ccccc3)c(=O)c2c(C)n1CC(=O)NCCc1ccc(Cl)cc1,·,·,-3.7%,·,-18.1%,·
CCOC(=O)c1c(C)[nH]c(C(=O)OCc2ccc(C)cc2)c1C,-6.7%,2.4%,-4.5%,-7.6%,-14.7%,-10.7
Cc1cccc(Oc2ccc(NC(=O)C3CC=CCC3C(=O)O)cc2)c1 (configuration not stated),-1.8%,-13.6%,2.06µM*,-8.8%,-28.9%,21.8
CCOc1ccccc1C(=O)N1c2ccccc2Sc2ccccc21,?,-11.8%,13µM*,?,10.3µM*,-8.0
Cc1cccc(NC(=O)Nc2nnc(N(C)Cc3ccccc3)s2)c1,·,·,?,·,14.6µM*,·
COc1ccc(/C=N/Nc2nnc(C)n2N)cc1OC(C)=O,23.1µM*,-18.4%,18.4µM*,16.4µM*,8.2µM*,19.8
Cc1cccc(Cn2cnc3c(nnn3Cc3ccc(F)cc3)c2=O)c1,10.8%,·,?,-4.6%,?,-4.5
COc1cc(CC(=O)OCC(=O)N2CCCCC2)cc(OC)c1OC,13.8%,3.9%,-3.9%,-1.0%,10.0%,20.2
CC(/C=N\NC(=O)Cn1c(C)nc2ccccc21)=C\c1ccccc1,8.2µM*,0.2%,8.2µM*,20.6µM*,8.2µM*,-3.3
O=C(O)c1ccc(Cn2cc(/C=C\[N+](=O)[O-])c3ccccc32)o1,-0.4%,-8.2%,-0.9%,-1.8%,-4.0%,12.2
Cc1cccc(NC(=O)c2cc3c(=O)n4cccc(C)c4nc3s2)c1C,·,·,2.31µM*,·,1.84µM*,·
O=C(O)c1cccc(S(=O)(=O)N2CCN(C(c3ccccc3)c3ccccc3)CC2)c1,3.6%,3.5%,5.2%,-1.3%,7.2%,-9.1
COC(=O)c1ccc(C)c(NC(=O)CCCN2C(=O)NC(C)(C)C2=O)c1,10.5%,-0.1%,2.8%,8.6%,0.3%,4.0
COc1ccc(CCNc2c(C)c(C)nc3ncnn23)cc1,10µM*,·,2.59µM*,7.08µM*,2.31µM*,-10.7
CCn1c(SCC(=O)Nc2c(C)cccc2C)nnc1-c1nonc1NC(C)=O,·,·,-20.2%,·,-6.7%,·
CCc1cccc(OCC(=O)Nc2ccc(S(=O)(=O)Nc3ncccn3)cc2)c1,·,·,3.4%,·,-0.7%,·

# High-throughput results (PubChem BioAssay)
